Test results taken from PubChem BioAssay.
Values without a mark were called inactive. The rule behind the calls is not given here.

What follows are compounds tested against Pantothenate synthetase (Mycobacterium tuberculosis (strain ATCC 25618 / H37Rv)) (UniProt P9WIL5) (assay: Coupled enzyme confirmation of inhibitors against recombinant Mtb PanC (AID 375;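 note: 0% = full reaction with vehicle and 100% = no enzyme background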)). Conditions: coupled enzyme assay; at 10 µM, hits give high values.
Sequence of Pantothenate synthetase (Mycobacterium tuberculosis (strain ATCC 25618 / H37Rv)) (P9WIL5 whole entry, looked up): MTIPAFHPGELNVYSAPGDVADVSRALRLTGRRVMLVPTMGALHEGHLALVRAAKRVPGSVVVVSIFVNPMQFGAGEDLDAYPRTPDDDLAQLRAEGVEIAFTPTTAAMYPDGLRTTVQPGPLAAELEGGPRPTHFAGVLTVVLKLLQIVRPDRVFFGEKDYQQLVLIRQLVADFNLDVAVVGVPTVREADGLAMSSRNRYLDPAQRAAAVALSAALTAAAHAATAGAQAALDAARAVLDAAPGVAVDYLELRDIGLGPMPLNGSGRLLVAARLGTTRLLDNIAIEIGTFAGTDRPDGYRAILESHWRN
`CCC1CCc2c(sc3ncnc(N4CCOCC4)c23)C1` (stereo not given) showed an inhibition of 0%.
`Cn1c(SCC(=O)N2CCOCC2)nnc1-c1cnccn1` was tested, and the inhibition was 0%.
`O=C(O)Cn1cc2c(n1)CCCC2` showed an inhibition of 0%.
In the case of `COc1ccc(S(=O)(=O)Nc2ccc3c(c2)OCO3)cc1Cl`, the inhibition was 5%.
With `O=C(Nc1nccs1)c1ccc(COc2ccccc2Br)o1` the inhibition was 0%.
`COc1ccc(CN2C(=O)[C@@H]3C(c4ccc(F)cc4)=NO[C@@H]3C2=O)cc1` showed an inhibition of 2%.
`NCCN1CCN(CCN)CC1` showed an inhibition of 0%.
For `CCOC(=O)C(C)Sc1nnc(Cc2cc(=O)[nH]c(=O)[nH]2)n1-c1ccc(Cl)cc1` (stereo not given), the inhibition was 0%.
Compound `CCC(C)NC(=O)CSC1=Nc2ccccc2C2=NC(CC(=O)NCc3ccccc3)C(=O)N12` (stereo not given) has an inhibition of 0%.
Work on `CN(C(=O)c1ccncc1)C1CC(C)(C)N(O)C(C)(C)C1` yielded an inhibition of 0%.
With `Cc1cccc(Cc2nnc(NC(=O)c3cccc(S(=O)(=O)N4CCOCC4)c3)s2)c1` the inhibition was 0%.
For `O=C(CSc1nnc2scc(-c3ccccc3)n12)Nc1nsc(-c2ccccc2)n1`, the inhibition was 1%.
`CCOc1ccccc1N(CC(=O)N1CCCCCC1)S(C)(=O)=O` gave an inhibition of 0%.
Compound `COC(=O)Nc1ccc(S(=O)(=O)N2CCCCCC2)cc1` has an inhibition of 0%.
`Cc1cc(=O)c2n(Cc3ccccc3Cl)nc[n+]2[nH]1` showed an inhibition of 5%.
With `Cc1cccc(OCC(=O)N2CCC(c3ccccc3)C2)c1` (stereo not given) the inhibition was 3%.
Work on `C=CCn1c(=S)[nH]c2nc3c(cc2c1=O)COC(C)(C)C3` yielded an inhibition of 16%.
In the case of `COc1cccc(-c2csc3nnc(SCC(=O)c4ccc(NC(C)=O)cc4)n23)c1`, the inhibition was 1%.
For `COc1ccc(CCN2C(=O)CCC2(C)C(=O)NCc2cccnc2)cc1OC` (stereo not given), the inhibition was 0%.
`COc1ccc(CCNc2nc(N3CCOCC3)nc(N3CCOCC3)n2)cc1OC` gave an inhibition of 0%.
`Cc1cc(C(=O)NCc2cccnc2)no1` was tested, and the inhibition was 0%.
`CCOC(=O)CSc1nnc(-c2ccc(Cl)cc2Cl)o1` showed an inhibition of 2%.
Compound `C=C(C)Cn1c(SCC)nc2ccccc2c1=O` has an inhibition of 4%.
Work on `CC(C)(C)c1cc(CCC(=O)N2CCNCC2)c(C(C)(C)C)cc1O` yielded an inhibition of 0%.
For `O=C(O)CCC(=O)Nc1ccc(S(=O)(=O)Nc2nccs2)cc1`, the inhibition was 0%.
Compound `COc1ccc(/C=N/O)cc1COc1ccc(NC(C)=O)cc1` has an inhibition of 1%.
`CCC(NC(C)C)C(O)c1ccc(O)c2[nH]c(=O)ccc12` (stereo not given) gave an inhibition of 0%.
With `CC(C)(C)NC(=O)CSc1nnc(-c2ccccn2)n1-c1ccccc1` the inhibition was 0%.
In the case of `Oc1cccc(Nc2nc(NCC3CCCO3)c3ccccc3n2)c1` (stereo not given), the inhibition was 1%.
`Cc1nc2ccc(NC(=O)N3CCC(c4ccccc4)C3)cc2nc1C` (stereo not given) was tested, and the inhibition was 0%.
`COc1ccccc1C(=O)n1nc(-c2ccc(Cl)cc2)nc1N` showed an inhibition of 3%.
Work on `O=C1CSC(=Nc2ccc(O)cc2)N1c1ccc(O)cc1` yielded an inhibition of 0%.
`CCOC(=O)C1CCCn2c1nc1sc3c(c1c2=O)CCCC3` (stereo not given) showed an inhibition of 0%.
`NC(=O)COC(=O)c1ccc(S(=O)(=O)N2CCCCCC2)cc1` gave an inhibition of 0%.
With `CCN(CC)Cc1c(C(=O)OC)nnn1-c1nonc1N` the inhibition was 0%.
Work on `c1ccc2c(-c3nc(C4CCCCC4)no3)cc(-c3ccncc3)nc2c1` yielded an inhibition of 1%.
In the case of `Cc1c(C(=O)N2CCCC2)sc(NC(=O)c2cccs2)c1C#N`, the inhibition was 0%.
Work on `CN(c1cccc(NC(=O)COc2ccccc2)c1)S(C)(=O)=O` yielded an inhibition of 6%.
In the case of `CCCN1CCN(CCCNC(=O)Cn2nc(-c3ccc(Cl)cc3)ccc2=O)CC1`, the inhibition was 0%.
`O=C(NCC1CCCO1)c1ccccc1-c1nc(-c2ccc(Cl)cc2)no1` (stereo not given) was tested, and the inhibition was 1%.
